VACV mCherry inh = inhibitors of vaccinia virus infection (mCherry reporter signal); 310,000 tested, 0.63% active; Potency, µM (doses to about 36.5 µM), for the others: at the highest dose activity change, negative = inhibition, actives largely listed as inhibitors; Vaccinia virus mCherry reporter infection, fluorescence; AID 720579; calls by dose curve; tested in A549 cells; further: nearly all actives have a fitted effect of over 35% in size
Vaccinia Venus = vaccinia inhibition (Venus reporter); Potency, µM (doses to about 36.5 µM), for inactives: at the top dose activity change, negative = inhibition, usual class: inhibitors; Vaccinia virus Venus reporter expression, fluorescence; 330,000 tested, 0.46% active; calls by dose curve; tested in A549 cells; further: nearly all actives have a fitted effect of over 30% in size
HCV inhibitor = blocks hepatitis C virus. Potency, µM (highest dose often 41.8 µM), inactives show at the highest dose activity change, negative = inhibition, usual class: inhibitors. AID 651820. Huh7.5.1 HCVcc-Cre infection, luciferase reporter, 44 h. 340,000 tested, 3.4% active; active means well fitted inhibition curve with a large enough effect; inconclusive means small, poorly fitted or top-dose-only effect, or another doubt; inactive means no such curve, though single readings can be large or run the other way
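Seed cells (1,000/well) for 4 h; treat with compound and infect with HCVcc-Cre, moi about 0.5. Incubate 44 h, then detect luciferase activity.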
The depositor's hits bear a star; i = inactive; ? = inconclusive; nt = no result given; [ ] = dose if it differs, or a comment. This is a sample that favours compounds with a hit; in the whole collection about 3.3% have one here. On the % scale 0 is the no-effect control and ±100 the full control effect; potency means the concentration at half of the fitted maximal effect.

SMILES	VACV mCherry inh	Vaccinia Venus	HCV inhibitor
Cc1cccc(NC(=O)CN(CC2CCCO2)C(=O)c2cc(S(=O)(=O)N(C)C)ccc2F)c1C (stereo not drawn)	i	-10.0%	3.1%
COc1cc(NC(=O)C2CCN(S(=O)(=O)c3c(C)noc3/C=C/c3cccs3)CC2)cc(OC)c1	-7.5%	-7.4%	nt
O=[N+]([O-])c1cccc(CN(CCO)Cc2ccccc2)c1	nt	nt	12.8%
COc1cccc(-c2nn(C)c3sc(C(=O)NCCc4ccc(Cl)cc4)cc23)c1	-16.9%	-11.9%	nt
COc1ccc(CCNC(=O)c2cnn3c2NC(=C2CC2)C=C3C(F)F)cc1OC	-7.4%	-27.3%	nt
CS(=O)(=O)c1ccccc1C(=O)Nc1ccc(-c2nc3ccccc3[nH]2)cc1	nt	nt	-6.3%
Cc1oc(-c2ccccc2NC(=O)C2CCC2)nc1CNC(=O)c1ccccn1	-4.5%	-0.6%	nt
CSc1ccc(CCNC(=O)C(C)n2c(C)c3cnn(-c4ccccc4)c(=O)c3c2C)cc1 (stereo not drawn)	-10.8%	0.9%	nt
COC(=O)c1cc2c(C)nn(-c3ccccc3)c2s1	nt	-28.6%	6.31µM*
Cc1ccc(N/C=C/C(=O)c2ccco2)c(O)c1	nt	nt	6.2%
Cc1ccc(C(=O)CC(=O)c2ccccc2C)c(O)c1	i	-9.2%	?
COc1ccc2c(-c3ccccc3)cc(SC(C)C(N)=O)nc2c1 (stereo not drawn)	-22.0%	-21.0%	11.2µM*
Cc1c(C(=O)NCCC2=CCCCC2)oc2ccc(S(=O)(=O)N3CCOCC3)cc12	nt	nt	10µM*
O=C(CN(c1ccc(Cl)cc1)S(=O)(=O)c1ccc(Cl)c([N+](=O)[O-])c1)NCCc1ccccc1	-12.0%	3.4%	11.2µM*
Cc1noc(C)c1COc1ccccc1C(=O)N1CCN(S(=O)(=O)c2ccc(F)c(F)c2)CC1	nt	nt	14.9%
CSc1ncccc1C(=O)NCc1ccc(C)cc1	?	10µM*	5.7%
CCOc1ccc(S(=O)(=O)N2CCOCC2)cc1NS(=O)(=O)c1ccc(OC)c([N+](=O)[O-])c1	-14.9%	1.9%	-7.3%
Cc1ccc(OCC(=O)Nc2ccccc2C(=O)OCc2cc(=O)n3ccsc3n2)cc1C	-21.2%	-21.6%	nt
O=C1c2ccccc2C(=O)c2c1oc(C(F)(F)F)c2C(=O)c1ccccc1	4.47µM*	3.16µM*	22.4µM*
CCOc1ccc(-n2c(=O)c3c4c(sc3n(CC(=O)NC(C)CC)c2=O)CCC4)cc1 (stereo not drawn)	-5.5%	-6.9%	nt
COc1ccccc1Cn1cc(C(=O)c2ccc(C)cc2)c(=O)c2cc(F)cc(F)c21	-22.7%	-20.3%	nt
CCn1c(N2CCN(S(=O)(=O)c3ccc(OC)cc3)CC2)nc2ccccc21	i	-26.4%	10µM*
O=C(COC(=O)C12CC3CC(CC(C3)C1)C2)NCC1CCCO1 (stereo not drawn)	-8.4%	-11.4%	nt
O=C(O)[C@@H]1CN[C@@H](C(=O)O)C1	-13.8%	-11.8%	nt
O=C(c1ccc2c(c1)OCCO2)N(Cc1cccnc1)c1nc2c(Cl)cccc2s1	-11.2%[7.34 µM]	-10.3%[7.34 µM]	nt
SMILES	VACV mCherry inh	Vaccinia Venus	HCV inhibitor
CCc1nc(SCC(=O)N2CCCc3ccccc32)c2oc3ccccc3c2n1	nt	nt	11.2µM*
COc1ccccc1N1CCN(Cc2ccc(OC)c(OC)c2OC)CC1	nt	nt	-11.9%
O=C(CCNC(=O)c1ccco1)Nc1ccc(F)c(Cl)c1	5.5%	10.0%	13.5%
COc1ccc(-c2csc(NC(=O)c3ccccc3F)n2)cc1	nt	nt	5.3%
CCOC(=O)CN1C(=O)N(c2ccc(C)c(C)c2)S(=O)(=O)c2ccccc21	2.1%	-2.2%	nt
COc1ccccc1NC(=O)Nc1ccc(NC(=O)c2ccccc2O)cc1	nt	nt	12.6µM*
COc1ccc([N+](=O)[O-])cc1NC(=O)CCN1CCOCC1	-1.5%	-14.9%	-26.9%
CN(C)CCNC(=O)c1cccc2nc3cccc(F)c3nc12	?	3.16µM*	?
COc1ccc(CNC(=O)[C@H](Cc2ccccc2)NC(=O)CC[C@H]2O[C@@H](n3ccc(=O)[nH]c3=O)[C@H](O)[C@@H]2O)cc1	6.7%	2.0%	nt
Cc1cc(N2CCOCC2)n2nc(C)c(-c3ccc(Cl)cc3)c2n1	nt	nt	11.2%
CCc1ccc2oc(C(=O)Nc3nc(-c4ccc(F)cc4)ns3)c(C)c2c1	0.2%	-1.9%	nt
COc1ccc(Nc2nc(N)nc(CSc3n[nH]c(-c4ccccc4)n3)n2)cc1	-17.8%	-24.0%	-16.0%
COc1cc(CNCCCN2CCOCC2)c(Br)cc1OC(C)C	-11.4%	-10.6%	?
CCc1cccc(CC)c1NC(=O)COC(=O)CC1c2ccccc2CCN1S(=O)(=O)c1ccccc1 (stereo not drawn)	-23.3%	?	7.08µM*
Cc1nnc(NC(=O)c2sc3ccccc3c2Cl)s1	-5.3%	-28.8%	-8.8%
CC1CN(CC(O)COC2CCC(C(C)(C)C)CC2)CC(C)O1 (stereo not drawn)	-11.3%	-16.1%	-6.9%
CC1(C(=O)NS(=O)(=O)c2ccccc2)CCN1C(=O)CC1CCCC1 (stereo not drawn)	-8.3%	5.6%	nt
COc1cccc(C(=O)Nc2ccc3nc(SCC(=O)N4CCc5ccccc54)sc3c2)c1	-3.4%	4.4%	nt
CC(=O)c1cccc(NC(=O)CSc2ccc(-c3ccccn3)nn2)c1	?	-23.9%	-28.7%
CCN(CC(=O)Nc1c(F)cccc1F)C(=O)c1ccc2c(c1)OCO2	nt	nt	-0.2%
CC(=O)c1cccc(NC(=O)CN2CCc3cc4c(cc3C2C)OCCCO4)c1 (stereo not drawn)	-6.7%	-16.5%	?
COc1ccc(CNC(=O)C2CCCN(S(=O)(=O)c3ccc4c(ccn4C)c3)C2)c(OC)c1 (stereo not drawn)	-15.2%	-9.8%	nt
O=C(O)CCCNC(=O)c1nn(Cc2ccccc2)c(=O)c2ccccc12	i	-2.3%	1.0%
OCc1csc(=Nc2ccccc2)n1-c1ccccc1	-13.3%	-12.5%	-1.3%
Clc1ccc(OCCSc2ncccn2)c(Br)c1	-13.2%	-12.6%	11.2µM*
SMILES	VACV mCherry inh	Vaccinia Venus	HCV inhibitor
Cc1cc(C)c(Cn2cnc(-c3ccc([N+](=O)[O-])cc3)c2)c(C)c1	i	0.0%	11.2µM*
COc1ccc(-n2c(CNC(=O)c3c(-c4ccccc4)noc3C)nnc2SC)cc1	i	-9.2%	nt
CCN(CC)C(=O)c1ccc(NC(=O)c2cccc(S(=O)(=O)N3CCN(Cc4ccccc4)CC3)c2)cc1	-17.5%	?	6.31µM*
CC(C)COc1cccc(C(=O)Nc2ccc(CN3CCOCC3)cc2)c1	-11.9%	?	3.16µM*
Cc1nc(C)c(-c2ccc(SCC(=O)Nc3ccccc3)nn2)s1	?	-20.7%	?
COc1ccccc1C1CN(Cc2cnn(C)c2)Cc2ccccc2O1 (stereo not drawn)	-8.7%	0.3%	nt
COc1ccc(NC(=O)c2[nH]c(C)c(C(C)=O)c2C)cc1S(=O)(=O)Nc1ccc(Br)cc1	1.5%	7.9%	14.1µM*
COC(=O)C(Cc1ccccc1)NC(=O)c1cccc(S(=O)(=O)N(C)C)c1 (stereo not drawn)	0.6%	0.7%	20.1%
Cc1ccc(NC(=O)C[n+]2ccn(C3=C([O-])c4ccccc4C3=O)c2)cc1	-1.4%	-7.9%	-14.5%
CCC1CN2CCc3cc(OC)c(OC)cc3C2CC1CC1c2cc(OC)c(OC)cc2CCN1C(=O)C(Cc1c[nH]c2ccccc12)NC(=O)OC(C)(C)C (stereo not drawn)	-11.9%	-25.8%	11.2µM*
CN(C)C1CCC(CC2CCc3ccccc32)CC1 (stereo not drawn)	-14.8%	-12.3%	nt
CCN(CC)CCCNC(=O)c1cc2c(-c3cccc(OC)c3)nn(C)c2s1	-7.1%	-23.4%	11.2µM*

Screening data: PubChem BioAssay, National Center for Advancing Translational Sciences (NCATS)
